Assay results as given in PubChem BioAssay AID1851 (National Center for Advancing Translational Sciences (NCATS), 2009).
Out of some 16,000 compounds screened, about 2,600 (16%) were called active. Roughly 20% stayed inconclusive and do not appear here. Calls come from the whole dose curve; as a rule, active = well fitted curve in the direction sought with a large enough effect; inconclusive = small, poorly fitted or top-dose-only effect, or effect the other way; inactive = no such curve, though single readings can be large or run the other way. Only a sample is shown.

Target: Cytochrome P450 2D6 (Homo sapiens) (UniProt P10635)
Assay: Cytochrome panel assay with activity outcomes
Conditions: recombinant CYP, pro-luciferin dealkylation, luminescence, p450-cyp2d6; series mostly up to 57.1 µM; activity, negative = inhibition: at the top concentration
% is set by controls: 0 for no effect and ±100 for the full control effect.

Chain of Cytochrome P450 2D6 (Homo sapiens) (P10635 whole entry, looked up): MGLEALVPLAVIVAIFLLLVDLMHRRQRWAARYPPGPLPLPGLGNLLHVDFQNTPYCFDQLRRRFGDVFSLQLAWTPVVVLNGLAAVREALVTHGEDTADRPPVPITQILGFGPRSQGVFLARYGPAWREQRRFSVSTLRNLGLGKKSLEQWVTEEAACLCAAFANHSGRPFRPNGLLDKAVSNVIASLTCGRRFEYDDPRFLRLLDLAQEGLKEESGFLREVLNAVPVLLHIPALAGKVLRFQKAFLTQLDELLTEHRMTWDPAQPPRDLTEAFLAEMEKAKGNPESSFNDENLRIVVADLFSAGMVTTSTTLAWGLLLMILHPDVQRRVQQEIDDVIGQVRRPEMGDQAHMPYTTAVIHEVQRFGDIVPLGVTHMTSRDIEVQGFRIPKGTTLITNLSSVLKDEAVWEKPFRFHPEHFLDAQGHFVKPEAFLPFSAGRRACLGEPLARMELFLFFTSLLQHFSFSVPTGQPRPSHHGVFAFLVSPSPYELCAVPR

activity, negative = inhibition, inactive:
CCOc1cc(/C=N/n2cnnc2)c(Br)cc1O 0.114%, Cc1cc(C)c2[nH]c(=O)c(CN(Cc3ccco3)C(=O)c3cccs3)cc2c1 -0.89%, O=C(CSCc1c(F)cccc1Cl)NCC1CCCO1 (centres undefined) -8.79%, [N-]=[N+]=Nc1ccc(C(=O)CSC[C@@H](NC(=O)CC[C@@H](N)C(=O)O)C(=O)NCC(=O)O)cc1 -5.38%, CC1CCC(C(=O)O)([C@H](Br)C(=O)O)CC1 (some centres undefined) -1.57% [at 11.4 µM], C[C@H]1O[C@@H](CC(=O)O)Cc2c1c(O)c1c(O)cc(-c3cc(=O)c4c(=O)c5c(c(=O)c=4c3=O)C[C@H](CC(=O)O)O[C@@H]5C)c(O)c1c2O -3.88% [at 11.4 µM], CCOC(=O)c1c(C)nc2sc3c(=O)n(-c4ccc(OC)cc4)nnc3c2c1-c1ccc(OC)cc1 -1.38%, COc1cc2c(cc1OC)C(C(=O)N1CCN(c3ccccn3)CC1)C(c1cccs1)N(C)C2=O (centres undefined) -6.69%, O=C1OC(OC2CCCCC2)(c2ccccc2)c2ccccc21 (centres undefined) 0.0819%, CNc1ncnc2c1ncn2[C@@H]1O[C@@H](CO)[C@H](O)[C@@H]1O 4.16%, Cc1nc2c(ccc3nc(NC(=O)c4ccc(S(=O)(=O)N(C)C)cc4)sc32)s1 -2.32%, COCCSc1nnc(NC(=O)C(C)(C)C)s1 17.8%, C=C(C)[C@H]1CC=C(C)/C(=N/NC(=O)CNc2ccccc2OC)C1 -13%, CCN1CCC[C@@H]1CNC(=O)c1cc(S(N)(=O)=O)ccc1OC -10.7%, Cc1ccc(-n2c(N)c(C(=O)NCc3ccco3)sc2=S)cc1 -9.85%, COc1ccc(S(N)(=O)=O)cc1C(=O)NCCCN1CCN(c2ccc(C)cc2)CC1 5.97%, Cc1ccc2nc(-c3ccc(NC(=O)c4ccc(N)cc4)c(S(=O)(=O)O)c3)sc2c1 10.5% [at 11.4 µM], C[N+](C)(CCCCCC[N+](C)(C)CCCN1C(=O)c2cccc3cccc(c23)C1=O)CCCN1C(=O)c2cccc3cccc(c23)C1=O -5.79%, N#Cc1cccc(-c2ccc3ncnc(N4CCNCC4)c3c2)c1 -19.9%, CCCN(C/C=C\I)[C@@H]1CCc2cccc(O)c2C1 5.27%, O=[N+]([O-])c1cccnc1N1CCOCC1 -5.33%, COc1cc2c(cc1OC)C(C(=O)Nc1cccc(C)n1)C(c1cccnc1)N(C)C2=O (centres undefined) -18.4%, O=C(Cc1cccs1)N/N=C/C(Br)=C/c1ccccc1 -28.8%, O=C(NCC1CCCO1)/C(=C\c1ccco1)NC(=O)c1ccccc1 (centres undefined) 3.99%, Cc1nn(C)cc1CNC(=O)CCC(=O)O -3.76%, COc1cc(OC)cc(C(=O)NCC(=O)OC2CCOC2=O)c1 (centres undefined) -8.8%, O=C1C2C3C=CC(C2C(=O)N1CN1CCOCC1)C1C2C(=O)N(CN4CCOCC4)C(=O)C2C31 (centres undefined) 17.4% [at 11.4 µM], CCOC(=O)N/N=C1/C[C@@H](O)[C@@H](O)[C@@H]2[C@@H]3C(=O)N(CC)C(=O)[C@H]3CC[C@@H]12 7.29% [at 11.4 µM], Cc1cc(C2CCCCC2)n(O)c(=O)c1 9.07% [at 25.6 µM], O=[N+]([O-])c1ccc([C@@H](Nc2ccccc2)c2ccc3cccnc3c2O)cc1 -2.01% [at 11.4 µM], C/C(=N\OC(=O)c1cccc(C)c1)c1sc(-c2ccccc2)nc1C -11%, Cn1c(CNC(=O)Nc2ccccc2)nnc1SCc1ccccc1 -8.99%, CCCc1cc(=O)oc2cc(OCc3nn[nH]n3)ccc12 -1.03%, COc1ccc(-c2nc3cnc(N4CCOCC4)nc3n(CCc3ccccc3)c2=O)cc1 -0.0486%, Cc1cc(NC(=O)CN2C(=O)NC(C)(c3ccc(OC(F)F)cc3)C2=O)no1 (centres undefined) -3.78%, O=C(/C=C/c1cccc([N+](=O)[O-])c1)NCCN1CCOCC1 -0.0015%, COc1ccc(OC)c(S(=O)(=O)N2CCC(C(=O)Nc3ccc(C)c(C)c3)CC2)c1 -12.1%, Cc1nc(-c2cccnc2)sc1C(N)=O 8.45%, CN(Cc1ccco1)c1cc(-c2cccnc2)ncn1 -7.76%, CC1Cc2ccccc2N1C(=O)CSc1nnnn1C(C)C (centres undefined) -0.323%, N#CCCn1c(=O)c(-c2cccs2)nc2cnc(OCc3ccccc3)nc21 -4.83%, CCCS(=O)(=O)N1CCCC(C(=O)N2CCOCC2)C1 (centres undefined) -6.68%, O=C(O)CSc1ncnc2sc3c(c12)CCC3 -4.52%, O=C(O)c1cc(=O)c2ccc(Cl)cc2[nH]1 12.4%, O=CN[C@@H](Cc1cnc[nH]1)C(=O)O -4.29% [at 11.4 µM], O=C(O)C1CCC(=O)N(C2CC2)C1c1ccccc1 (centres undefined) 21.6%, N#CCCn1c(=O)c(-c2ccccc2)nc2cnc(Nc3ccccc3)nc21 4.06%, Cc1c(Br)cc(C(=O)NC2CCCCC2)c(C)c1C -8.72%, Cc1ccccc1NC(=O)CSc1nc(N2CCCCC2)nc(N2CCCCC2)n1 14.4%, COc1ccc(-c2cc(C(=O)O)c3c(C)nn(-c4ccccn4)c3n2)cc1 2.51%, CCCCOC(=O)C1=C(C)Nc2ncnn2C1c1cc(OC)ccc1OC (centres undefined) -4.71%

AC50, active:
CC(NC(=O)c1ccc(N2CCCC2=O)cc1)c1ccccc1 (centres undefined) 7.94 µM, COc1cccc(-c2nc(NC3CC3)c3ccccc3n2)c1 7.94 µM, Cc1cnc(CNc2ncnc3ccc(-c4ccccc4CN(C)C)cc23)cn1 2.51 µM, CCN1CCCC1Cn1cnc2c([nH]c3ccc(C)cc32)c1=O (centres undefined) 4.47 µM, CCOC(=O)C(=CNc1cccc(C)c1C)C(=O)OCC 1.58 µM, O=C(c1cccc(F)c1)N1CCC2(CC1)CCN(C(c1ccccc1)c1ccccc1)CC2 3.16 µM, COC(=O)N1CCC2(CCN(Cc3ccccc3OC)CC2)CC1 2 µM, CN1CCN(c2ncncc2-c2ccc(C(=O)N(C)C)cc2)CC1 0.251 µM, C=CC[C@@H]1C=C[C@H](O/N=C(\C)CCN2CCCCc3nc(C)c(C)cc32)[C@H](CO)O1 3.98 µM, O=C(NCCCN1CCC(Cc2ccccc2)CC1)C1CCN(S(=O)(=O)N2CCOCC2)CC1 12.6 µM, O=C(Nc1cccc(Cl)c1Cl)c1snnc1-c1ccccc1 10 µM, CC(=O)Nc1nonc1NC(=O)c1ccc(C(C)(C)C)cc1 10 µM, O=C(Nc1cccnc1)c1ccc(COc2cc(Cl)ccc2Cl)o1 15.8 µM
